This assay deals with Trypanosoma brucei. Nature of the assay: Trypanosoma brucei 72 hour study. In kind it is functional, organism-based. Also noted: scale not given: in the data most compounds retested in dose-response had high values.

Out of some 66,000 compounds screened, about 960 (1.5%) showed an effect of 50% or more. The sample as a whole holds a higher share of strong results than the screen did.

The text below walks through data of ChEMBL document CHEMBL3988442, “University of Dundee, Small-Polar-MMV Screening Library” (2021).

For the compound `CCOC(=O)[C@@H]1[C@@H](c2ccccc2)CN2CCNC[C@H]12`, for the setting “30.3 µM, […]”, the “Percent Effect” value was -24.8%.

Consider `O=C1CSC(c2cccs2)c2cnn(C3CCCC3)c2N1` (stereo unspecified), for which, where the note is “30 µM, 30.03 µM”, the “Percent Effect” value amounted to 106.7%.

In the case of `COC(=O)c1ccc(C2SCC(=O)Nc3c2cnn3C2CCCC2)cc1` (stereo unspecified), for the setting “30 µM, 30.03 µM”, the “Percent Effect” value stood at 9.206%.

Take `O=C1CSC(c2ccc3c(c2)OCO3)c2cnn(C3CCCCC3)c2N1` (stereo unspecified): under “30 µM, 30.03 µM”, the “Percent Effect” value worked out at 6.351%.

`CN1CCN(S(=O)(=O)c2cccc(F)c2)Cc2cccnc21.O=C(O)C(F)(F)F`: the “Percent Effect” value (30.3 µM, […]) is on record as -5.986%.

For `COCCN1CCN(c2ccc(C)nn2)Cc2ccc(C)nc21.O=C(O)C(F)(F)F.O=C(O)C(F)(F)F`, the “Percent Effect” value (30.3 µM, […]) is reported as 6.262%.

As to `COCCN1CCN(c2cccc(C)n2)Cc2ccc(C)nc21.O=C(O)C(F)(F)F.O=C(O)C(F)(F)F`, where the note is “30.3 µM, […]”, the “Percent Effect” value was determined as 60.56%.

With `COCCN1CCN(S(C)(=O)=O)Cc2ccc(C)nc21.O=C(O)C(F)(F)F`, under “30.3 µM, […]”, the “Percent Effect” value was -28.84%.

As for `COc1ccc(CNC(C)Cn2cccn2)c(OC)c1OC.Cl` (stereo unspecified), the “Percent Effect” value reads like this: (30.3 µM, […]) 4.713%; (10 mM, 10 mM as filed; unlikely as a test dose) -54.3%.

As for `COc1cc(CNCC(O)c2cccc(F)c2)cc2c1OCO2.Cl` (stereo unspecified), the “Percent Effect” value (30.3 µM, […]) turned out to be 81.63%.

Turning to `COc1cc(CNC(C)Cn2cccn2)cc2c1OCO2.Cl` (stereo unspecified), for the setting “30.3 µM, […]”, the “Percent Effect” value is on record as -1.111%.

On to `COc1cc(CNCC(O)c2ccc(C)cc2)cc2c1OCCO2.Cl` (stereo unspecified), for which, for the setting “30 µM, 30.03 µM”, the “Percent Effect” value is reported as 42.56%.

Turning to `COc1cc(CNCC(O)c2ccc(F)c(F)c2)cc2c1OCO2` (stereo unspecified), the “Percent Effect” value (30 µM, 30.03 µM) turned out to be 4.493%.

Take `COc1cc(CNC(C)Cn2ccnc2)cc2c1OCO2.Cl` (stereo unspecified): the “Percent Effect” value (30.3 µM, […]) was determined as 4.669%.

As for `COc1cc(CNCC(O)c2ccc(C)cc2)cc2c1OCO2.Cl` (stereo unspecified), where the note is “30.3 µM, […]”, the “Percent Effect” value amounted to 100.7%.

For the compound `Cl.Cl.c1cncc(COC[C@@H]2CCC[C@@]23CNCCO3)c1`, the “Percent Effect” value (30.3 µM, […]) is on record as -44.98%.

With `CC(C)N1CCC2(CC1)C(=O)N(CCN(C)C)c1ccccc12.O=C(O)C(F)(F)F.O=C(O)C(F)(F)F`, under “30.3 µM, […]”, the “Percent Effect” value is listed as 5.685%.

For the compound `O=C(O)C(F)(F)F.O=C(O)C(F)(F)F.O=C(O)C(F)(F)F.c1ccc(CN2CC[C@@H]3[C@@H](CO[C@@H]3CNc3ncccn3)C2)nc1`, the “Percent Effect” value (30.3 µM, […]) was -6.943%.

`COc1ccc(CN2C[C@@H]3OCCN(c4ncccn4)[C@@H]3C2)cc1.O=C(O)C(F)(F)F.O=C(O)C(F)(F)F`: the “Percent Effect” value (30 µM, 30.03 µM) is reported as -40.73%.

In the case of `COc1cc2nc(NCc3ccc(C)nc3)nc(N)c2cc1OC`, the “Percent Effect” value (30.3 µM, […]) is 100.6%.

Take `O=C(C[C@@H]1COC[C@H]2CN(C3CCC3)C[C@@H]12)NCc1cccnc1.O=C(O)C(F)(F)F.O=C(O)C(F)(F)F`: the “Percent Effect” value (30.3 µM, […]) amounted to 12.19%.

With `COc1ccc(CCNCc2c(C)nn(C)c2N(C)C)cc1OC.Cl`, under “30.3 µM, […]”, the “Percent Effect” value is listed as -31.69%.

In the case of `O=C(c1cnn2c1OCCC2)N1CCC2(CC1)OCCO2`, the “Percent Effect” value (30 µM, 30.03 µM) was 55.16%.

For the compound `O=C(c1ccccc1-n1cnnn1)N1CCC2(CC1)OCCO2`, the “Percent Effect” value (30 µM, 30.03 µM) is on record as -25.19%.

As for `O=C(c1ccc(Cl)cc1-n1cnnn1)N1CCC2(CC1)OCCO2`, the “Percent Effect” value (30 µM, 30.03 µM) was -30.99%.
